Experimental data from ChEMBL document CHEMBL3988442, “University of Dundee, Small-Polar-MMV Screening Library” (2021).
Out of some 48,000 compounds screened, about 13,000 (27%) showed an effect of 50% or more. Some of the results follow.

System: Wolbachia pipientis
Test: Anti-Wolbachia Cell-Based Screen
Type: functional
Set-up: scale not given: in the data most compounds retested in dose-response had high values
Details: 5 µM

SMILES | Percent Effect [%]
CCN(C(=O)C(C)C)C(c1cccnc1)c1ccc2c(c1)CCO2 (stereo unspecified) | 4.729
Cn1nc(CN2CCCC2)c2c1CN(C(=O)c1cnccn1)CC2 | -11.87
COc1cc2c(cc1OC)S(=O)(=O)N(Cc1ccccc1C)C2=O | -3.651
N#Cc1ccc(OCC(O)CN2CCC(Cn3cccn3)CC2)cc1 (stereo unspecified) | 137.4
COCc1cc(CNC(=O)c2c(C)cc(C)[nH]c2=O)n[nH]1 | -6.309
COc1cc(N2C[C@H]3CN(CCN4CCCC4)C(=O)[C@H]3C2)ncn1 | -15.15
CC(C)OCCC(=O)Nc1ncn(CC(=O)N2CCCCCC2)n1 | -17.71
CN1CCC(N2CCC(CN(Cc3ccncc3)C3CCC3)CC2)CC1 | 7.68
Cc1cccc(N2CCN(CCC(=O)NCc3nnc[nH]3)CC2)c1 | -0.9949
CN(CCOc1cccc(S(C)(=O)=O)c1)CC(F)F | 95.25
Cc1ccccc1OC1CCN(CC(=O)Nc2c(C)nn(C)c2C)CC1 | 133
CCn1cc(CN(C)C(=O)c2cccc(CCC(C)(C)O)c2)cn1 | -2.58
CC(=O)c1ccc(-c2cnn(CC(=O)Nc3cc(C)nn3C)c2)nc1 | 2.251
COc1ccccc1NCc1cscn1.Cl | -2.575
COCCN(CCOC)c1nc2c(s1)c(C)nn2C | 0.9407
COc1ccccc1C(=O)N1CC(Cc2nccc3ccn(C)c23)C1 | -2.36
COc1ccc2c3c1CN(C(=O)N(C)C)CC3=CC(C)(C)CO2 | 71.28
CS(=O)(=O)N1C[C@@H]2CCN(C(=O)c3cscn3)[C@@H]2C1 | 118.3
Cc1n[nH]c(C)c1-c1nccnc1CC1CCN(C(C)C)CC1 | 127
O=C(Nc1ccccc1Oc1cccc(F)c1)C1CCS(=O)(=O)C1 (stereo unspecified) | 17.61
CC(C)N(C)Cc1cnc2n1CCN(Cc1cccc(F)c1)C2.O=C(O)C(F)(F)F.O=C(O)C(F)(F)F | 118.2
COc1c(C)cc(C(C(=O)O)N(C)Cc2ccn[nH]2)cc1C (stereo unspecified) | -0.04634
O=C(Nc1cnc(Oc2ccccc2)nc1)C1CC1 | 12.01
Cc1cccc(-c2[nH]ncc2CNCC2CCN(CC(C)O)CC2)c1 (stereo unspecified) | -2.172
Fc1ccc(CN2CCc3ncnc(C4CCOC4)c3CC2)cc1.O=C(O)C(F)(F)F (stereo unspecified) | -4.98
COC(=O)c1ccoc1CN(C)Cc1cc(OC)c(OC)cc1C | 109.7

SMILES | Percent Effect [%]
Cc1cnn(C2CCCN(C(=O)c3cc[nH]n3)C2)c1 (stereo unspecified) | -3.499
O=C(NCCN1CCCC1)c1ccc2c(-c3nccs3)noc2c1 | 3.961
CC(CCc1ccccc1F)C(=O)NS(=O)(=O)CC1CC1 (stereo unspecified) | -8.345
COCCNC(=O)Nc1ccc(C(=O)N2CCSCC2)cc1C | -68.32
O=C(Cc1ccc(Cl)cc1)N1CCC(O)(C(F)(F)F)C1 (stereo unspecified) | -18.33
COCC1c2nnn(C)c2CCN1C(=O)COc1ccccc1C (stereo unspecified) | 112
O=S(=O)(C1CC1)N1CC[C@H](OCC2CC2)[C@@H]1Cc1ccncc1 | -12.77
Cc1ccc(-c2nn(-c3cccc(F)c3)cc2CN(C)CCO)o1 | -10.45
Cc1nc(CN2CCC23CCN(C(=O)c2ccco2)CC3)cs1 | 98.46
CN(C)CC(=O)N1CCc2sc(C(=O)N3CCOCC3)cc21 | 66.53
CN(C)CC(=O)N1C[C@@H](Oc2ccccn2)[C@H]2OCCC[C@H]21 | -36.21
CCOCC(=O)N1C[C@H]2CC[C@@H]1CN(C(=O)c1ccncc1)C2 | -0.6982
Cc1cc(C)n(CC(C)NC(=O)C2(c3ccc(F)cc3)CC2)n1 (stereo unspecified) | -1.516
COc1ccc2c(c1)CN(c1cc(N3CCCC3CO)ncn1)CC2 (stereo unspecified) | -11.42
O=C(c1ccccn1)N1C[C@@H]2OCC(=O)N(CC3CCCCC3)[C@@H]2C1 | 1.178
COCc1nc(C(=O)N2CCN(Cc3cc(C)on3)CC2)cs1 | -18.23
Cc1cc(-c2cnn(CCNC(=O)Cc3ccccn3)c2C2CC2)on1 | 116.9
Cc1cnc(CC2COCCN(Cc3nccn3C)C2)cn1 (stereo unspecified) | 117.2
COCCN(Cc1ccc(F)cc1Cl)C(=O)c1cccc[n+]1[O-] | -30.73
CCN(CC)c1nc(C)cc(C(=O)Nc2ccc(Br)cc2)n1 | 134.8
COc1ccccc1CC(C)(C)NC(=O)CN(C)C(C)C | 3.69
Cc1nnc(N2CCCC3(CN(c4cccc(F)c4)CCO3)C2)o1 (stereo unspecified) | -14.38
Cc1cncc(C(=O)N2CCO[C@H]3[C@H](Oc4ccccn4)CC[C@@H]32)c1.O=C(O)C(F)(F)F.O=C(O)C(F)(F)F | -8.484
CCOCC1c2c(ncn2C)CCN1C(=O)c1cscn1 (stereo unspecified) | 99.42
CN(CCn1cnnc1)C(=O)c1ccnc(OC2CCC2)c1 | -7.369
CNC(=O)CC1CCN(Cc2nc(-c3cccc(Cl)c3)oc2C)CC1 | -0.6077

SMILES | Percent Effect [%]
Cc1n[nH]c(C2CN(C(=O)c3ccc4c(c3)COC4)CCO2)n1 (stereo unspecified) | -48.4
N#Cc1cnc(NCCCN2C(=O)COc3ccccc32)c(Cl)c1 | 9.033
CC(C(=O)Nc1ncccn1)N1CCc2[nH]nc(C(F)(F)F)c2C1 (stereo unspecified) | -12.45
CCCC(=O)NCC1CCCN(Cc2cc(C)c(C)o2)C1 (stereo unspecified) | -7.568
CN1CCC(c2cccc(NCc3ccncc3)n2)CC1 | 80.62
Cc1nc(N2CCN3CCCCC3C2)nc2cc(S(C)(=O)=O)ccc12 (stereo unspecified) | -5.317
O=C(c1ccco1)N1CCC2(CC1)C(=O)Nc1ccccc12 | -7.592
CSC(C)C(=O)N1CCCN(Cc2cnn(C(C)C)c2)CC1 (stereo unspecified) | -3.847
CN(C)c1nccnc1C1CCCN(c2cnccn2)C1 (stereo unspecified) | 115.4
CCCS(=O)(=O)N1CC[C@H]2OCC[C@@]2(c2nnc(C)o2)C1 | -9.465
Cn1c(NCCC(=O)N2CCCC2)c(C#N)c(=O)n(C)c1=O | 17.52
CC(=O)N1CCC2(CCN(C(=O)c3ccc(Cl)c(C(F)(F)F)c3)CC2)C1 | -5.245
CCCC(NC(=O)c1cc(C)ccc1C)c1nnn[nH]1 (stereo unspecified) | -4.44
Cc1cncc(C2CCCN(C(=O)c3c[nH]c(=O)[nH]c3=O)C2)n1 (stereo unspecified) | -6.344
Cl.O=C(NC[C@@]1(COc2cnccn2)C[C@@H](O)[C@@H](O)C1)C1CC1 | -0.6559
Cn1ncc(C(=O)OCC2CC(=O)N(c3ccccc3)C2)c1C(F)F (stereo unspecified) | -5.382
CC(C)(O)CCc1cccc(C(=O)N2CCC3(CCO3)CC2)c1 | 8.25
CC(=O)N1CCCC(Cc2nccn2C)C1 (stereo unspecified) | 104.6
CC(=O)N1CCC2(CC1)CN(C(=O)C1CC1)c1ccc(F)cc12 | -23.77
CSc1ccc(OCCN2CCNC(=O)CC2)cc1 | 106.2
COCC(=O)N(Cc1cccnc1)CC1CCN(C2CCCC2)CC1 | -6.321
Cc1cc(CN(C)CCC(O)c2ccccc2)nn1C (stereo unspecified) | -3.114
COc1ccc(C(=O)NC2COc3ccccc3C2)cc1OCC(=O)O (stereo unspecified) | -8.358
CS(=O)(=O)c1ccc(O[C@H]2COCCN(Cc3ccncc3)C2)cc1 | 8.188
Cc1ccc(N2CCCC(N3CCC4(CC3)OCCO4)C2=O)cc1 (stereo unspecified) | -7.017
O=C(c1cc(C2CC2)[nH]n1)N1CCN(Cc2ccc(Cl)cc2)CC1 | 91.65

SMILES | Percent Effect [%]
CC(=O)NCCC(=O)NC1(c2ccc(Cl)c(Cl)c2)CC1 | 3.477
N#Cc1cccnc1NCc1ccc(S(=O)(=O)NCC2CCCO2)cc1 (stereo unspecified) | 8.527
Cc1ccc(N2CCC3(CCC(=O)N3)CC2)nn1 | -16.01
CC(=O)NCCNC(=O)c1sc(-c2ccc(Cl)s2)nc1C | -4.935
CC(=O)N1N=C(c2cccs2)OC1C(=O)Nc1ccc(C(C)C)cc1 (stereo unspecified) | 90.69
CCc1cn[nH]c1C1CCN(C(=O)c2cc(C#N)c(=O)[nH]c2C)CC1 | 0.2267
CCSc1ncc(-c2cc(C3CC3)nc(N)c2C#N)cn1 | 99.54
CCCc1c(C(=O)N2CCN(c3ncccn3)CC2)cnn1C | -7.534
O=C(CC[C@@H]1CCCN2CCCC[C@H]12)NCCc1nc(O)cc(O)n1 | -15.21
CCc1cc(C(=O)N[C@H]2CN(CCS(C)(=O)=O)C[C@@H]2C2CC2)[nH]n1 | -10.24
Cn1cncc1CN1CC[C@](C)(O)[C@@H](Oc2cccc(F)c2)C1 | 104.7
Cc1ccc(CN(Cc2ccccn2)C(=O)[C@H]2CC[C@@H](N)C2)s1 | -33.4
Cc1noc(C2CCCN(C(=O)c3ccc(F)cc3F)C2)n1 (stereo unspecified) | -2.652
CCn1cnnc1CNC(=O)N1CCOCC1 | -3.836
CN(Cc1nnc(-c2ccco2)o1)C1CCCN(c2cccnn2)C1 (stereo unspecified) | 5.287
COC(=O)N1CCN(CCCc2nnnn2-c2ccccc2)CC1 | -41.56
CCCc1ccc(S(=O)(=O)NC2(CC(N)=O)CCC2)cc1 | -11.45
CC(C)c1ccnc(N[C@H]2COC[C@@H]2N2CCCC2)n1 | 5.714
NC(=O)NC(CC(=O)N1CCc2sccc2C1)c1cccc(Br)c1 (stereo unspecified) | 93.59
O=C(CCS(=O)(=O)C1CCCC1)NCCc1cccc(O)c1 | 0.8082
CC(=O)N1[C@H](Cn2cncn2)C[C@@H]2CN(c3ccc(C)nn3)CC[C@@H]21 | 0.7192
Cc1ccc(-c2nnc(CN3CCCCC3Cn3cncn3)o2)cc1 (stereo unspecified) | 107.2
Cn1cc(C(=O)N2CCCN(c3cccnn3)CC2)c2ccccc21 | -6.467
